High-throughput results as filed in PubChem.
A selection: hits, their analogues and other compounds. The true share with any hit is near 3.8%.
Nrf2 inh: Nrf2 qHTS screen for inhibitors. A549 ARE-Fluc reporter, luciferase luminescence, 18-24 h. Potency, µM (highest dose often 46 µM), for the others: at the top dose activity change, negative = inhibition, usual class: inhibitors. 360,000 compounds, 2.1% hits; further: on the % scale 0 is the no-effect control and ±100 the full control effect; nearly all actives have a fitted effect of over 60% in size
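Nrf2 function is reported as luminescence of an ARE-controlled luciferase in A549 cells. Compounds were tested at several concentrations, and a CellTiter-Fluor read on the same wells flagged cytotoxicity.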
ATXN viability: Viability Counterscreen for Primary qHTS for Inhibitors of ATXN expression; 400,000 compounds, 0.49% hits; Potency, µM (series often up to 56.7 µM), usual class: cytotoxic; S2 cells (HEK-293 line with an ATXN2-luciferase reporter) viability, CellTiter-Fluor protease fluorescence, 24 h; further: nearly all actives have a fitted effect of over 40% in size
ATXN2 expr inh: Primary qHTS for Inhibitors of ATXN expression; HEK-293 ATXN2-luciferase reporter, luminescence, 24 h; 360,000 compounds, 0.72% hits; Potency, µM (doses to about 57 µM), for the others: top-dose activity change, negative = inhibition, usual class: inhibitors; further: on the % scale 0 is the no-effect control and ±100 the full control effect; nearly all actives have a fitted effect of over 55% in size
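qHTS (up to 57 uM final) was run with 24 h compound exposure of reporter cells at 37 °C. Each well was multiplexed: SteadyGlo luminescence measured ATXN2-luciferase expression after a fluorogenic Gly-Phe-AFC viability readout (25 uM final).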
TGFb inhibitor: qHTS for Inhibitors of TGF-b; Potency, µM (titrated, usually from 46.1 µM), for the others: at the top dose activity, negative = inhibition, actives largely listed as inhibitors; HepG2 CAGA-GFP TGF-b/SMAD3 reporter, GFP fluorescence, 18 h; TGF-beta stimulated, 500 pg/mL final; 410,000 compounds, 1.2% hits; AID 588855, 2011; further: on the % scale 0 is the no-effect control and ±100 the full control effect; nearly all actives have a fitted effect of over 65% in size
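Inhibition of TGF-beta-driven CAGA-GFP reporter expression in HEPG2 cells is measured by cellular GFP fluorescence after 18 h stimulation with 500 pg/mL recombinant TGF-beta in 1% FBS medium at 37 degrees C.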
HepG2 tox: qHTS for Inhibitors of TGF-b: Cytotox Counterscreen. Potency, µM (doses to about 46.1 µM), for the others: at the top dose activity change, negative = cytotoxicity, actives largely listed as cytotoxic. HepG2 CAGA-GFP viability, ATP luminescence, 18 h. 410,000 compounds, 0.76% hits
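CellTiter-Glo luminescence gave cytotoxicity after 18 hours at 37 degrees C. The cells were HepG2 CAGA-GFP in 1% FBS DMEM, stimulated with 500 pg/mL TGF-beta after compound addition. %Activity was normalised to no-cell wells (complete cell-killing) and DMSO (no toxicity), and curves were fitted and classified.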
A549 tox-1: Nrf2 qHTS screen for inhibitors: counterscreen for cytotoxicity | A549 ARE-Fluc cells, CellTiter-Fluor viability, 18-24 h | Potency, µM (doses to about 46 µM), for inactives: top-dose activity change, negative = cytotoxicity, actives largely listed as inhibitors | 390,000 compounds, 0.16% hits; further: on the % scale 0 is the no-effect control and ±100 the full control effect
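A549 ARE_Fluc cells in 5% FBS OPTI-MEM were exposed to compounds in concentration-response for 18-24 h at 37 deg C. Viability was read by CellTiter-Fluor fluorescence (Ex 405/Em 525) after 30 min, before the luciferase read.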
FLuc enzyme inh: Nrf2 qHTS screen for inhibitors: Purified Fluc Biochemical Counterscreen for Hit Validation. Potency, µM (titrated, usually from 57.5 µM), for inactives: top-dose activity change, negative = inhibition, hits mostly inhibitors. shares compounds with Nrf2 inh. 1,400 compounds, 4% hits. purified firefly luciferase, luminescence inhibition; further: on the % scale 0 is the no-effect control and ±100 the full control effect; nearly all actives have a fitted effect of over 65% in size
Target sequence (P08659 whole entry, looked up): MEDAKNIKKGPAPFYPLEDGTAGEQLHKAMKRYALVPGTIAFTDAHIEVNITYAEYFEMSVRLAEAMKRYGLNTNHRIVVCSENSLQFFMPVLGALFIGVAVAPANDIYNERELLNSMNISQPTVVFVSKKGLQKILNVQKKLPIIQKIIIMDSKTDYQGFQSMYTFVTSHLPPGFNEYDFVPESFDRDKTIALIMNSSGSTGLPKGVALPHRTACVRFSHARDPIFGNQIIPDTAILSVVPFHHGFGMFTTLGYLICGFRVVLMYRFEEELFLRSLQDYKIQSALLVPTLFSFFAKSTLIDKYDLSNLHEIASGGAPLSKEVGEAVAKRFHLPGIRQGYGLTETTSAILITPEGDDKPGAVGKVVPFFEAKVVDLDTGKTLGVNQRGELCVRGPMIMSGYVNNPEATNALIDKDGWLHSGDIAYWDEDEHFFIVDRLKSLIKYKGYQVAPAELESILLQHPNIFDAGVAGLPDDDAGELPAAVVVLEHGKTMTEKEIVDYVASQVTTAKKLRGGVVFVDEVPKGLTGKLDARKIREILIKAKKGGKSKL
A549 tox-2: Nrf2 qHTS screen for inhibitors: A549 ARE-Fluc Cytotoxicity Counterscreen for Hit Validation. Potency, µM (top dose mostly 46.1 µM), for inactives: at the highest dose activity change, negative = cytotoxicity, hits mostly inhibitors. AID 720523, 2013. 1,400 compounds, 2% hits. A549 ARE-Fluc cells, cytotoxicity counterscreen. shares compounds with Nrf2 inh;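 further: cells exposed to compounds for 18 to 24 hours; on the % scale 0 is the no-effect control and ±100 the full control effect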
ARE-Fluc inh: Nrf2 qHTS screen for inhibitors: Nrf2 A549 ARE-Fluc Confirmation Assay for Hit Validation | 1,400 compounds, 74% hits | shares compounds with Nrf2 inh | Potency, µM (doses to about 46.1 µM), without a hit: at the top dose activity change, negative = inhibition, hits mostly inhibitors | AID 720524, 2013 | A549 ARE-firefly luciferase reporter, luminescence; further: on the % scale 0 is the no-effect control and ±100 the full control effect; nearly all actives have a fitted effect of over 65% in size
An asterisk follows results filed as active; i = inactive; u = inconclusive; x = no result shown; [ ] = another dose, or the depositor's remark. The call rests on the fitted dose curve; in most records, active means well fitted curve in the direction sought with a large enough effect; inconclusive means small, poorly fitted or top-dose-only effect, or another doubt; inactive means no such curve, though single readings can be large; an effect the other way counts as inactive or inconclusive. Potency means the concentration at half of the fitted maximal effect.

SMILES | Nrf2 inh | ATXN viability | ATXN2 expr inh | TGFb inhibitor | HepG2 tox | A549 tox-1 | FLuc enzyme inh | A549 tox-2 | ARE-Fluc inh
N#Cc1cc(-c2ccccc2)cnc1Cl | x | i | 1% | -17% | -21% | -3% | x | x | x
O=S1(=O)CCOC[C@H](CC2CCCCC2)N1Cc1ccccc1 | 29% | i | 0% | u | -2% | 12% | x | x | x
Cc1ccc(Nc2sc(C(=O)c3ccccc3)c(N)c2S(=O)(=O)c2ccccc2)cc1Cl | u | x | x | -13% | -7% | -3% | x | x | x
CCN(C(=O)c1cn(CC)c(=O)c2cc(OC)c(OC)cc12)c1ccc(C)c(C)c1 | u | i | -13% | -8% | -17% | 4% | x | x | x
COC(=O)/C(C#N)=C/c1c(N2CCN(c3ccccc3)CC2)nc2ccccn2c1=O | 26% | i | 18% | 34% | 5% | -10% | x | x | x
COc1ccc(N2CC(C)(C)[C@H](CC(=O)Nc3ccccc3)C2=O)cc1 | x | i | 13% | 8% | 2% | x | x | x | x
c1ccc(N(c2ccccc2)c2nc(-n3ccnc3)nc(-n3ccnc3)n2)cc1 | u | i | -2% | u | -15% | 12% | x | x | x
CCN(CC)S(=O)(=O)c1ccc2oc(SCC3CN=C(c4ccc(OC)cc4)S3)nc2c1 (centres undefined) | 6.5µM* | i | -31% | -7% | -35% | -27% | -26% | -12% | u
Cc1nc2nncn2c(NCc2ccc(Cl)cc2)c1C | 3.3µM* | u | u | -16% | -20% | -5% | -1% | -2% | 6.5µM*
CCN(CC)S(=O)(=O)c1cc(NC(=O)c2ccc(-n3cncn3)c([N+](=O)[O-])c2)ccc1C | 4.1µM* | i | -24% | -42% | 5% | u | 1% | -10% | 6.5µM*
CC1CC(C)C[N+](=C2C=C(N3CCCC3)CC(C)(C)C2)C1 (centres undefined) | 5.2µM* | u | u | u | -46% | u | -3% | -28% | x
Cc1nc2ccccc2n1Cc1ccc(Br)cc1 | u | i | u | -33% | -12% | 1% | -21% | 3% | u
CC(C)Cn1c(N)c(C(=O)COC(=O)/C=C/c2ccccc2)c(=O)n(C)c1=O | 6.5µM* | i | -27% | -22% | -13% | u | 1% | -5% | 7.3µM*
Cc1nc2ccccn2c1C(=O)NC1CCCc2ccccc21 (centres undefined) | 1.6µM* | i | x | u | -27% | 3% | 0% | -7% | 4.6µM*
Cc1ccc2ccccc2c1C(O)c1ncc(-c2ccc(F)cc2)[nH]1 (centres undefined) | x | i | -14% | -3% | -26% | x | x | x | x
Cc1ccc(NC(=S)NC(=O)c2ccc(F)cc2)cc1S(=O)(=O)Nc1ccccc1Cl | 7.3µM* | i | u | u | -3% | u | -10% | -12% | u
C/C(=N/NC(=O)c1cc(-c2ccccc2)nc2c(Cl)cccc12)c1cccnc1 | -25% | i | u | -22% | -52% | -1% | x | x | x
CC(C)c1ccc(-n2c(-c3ccccc3)c[n+]3c2CCc2ccccc2-3)cc1 | 2.1µM* | u | u | u | -22% | 10µM* | 2% | u | 2.6µM*
FC(F)(F)c1cccc(N2CCN(c3ncnc4c3nc3n4CCCC3)CC2)c1 | 1.6µM* | x | x | u | -15% | 0% | 2% | -11% | 2.1µM*
COc1ccc(OC)c(/C=C/c2cc3ccccc3c[n+]2C)c1 | x | x | x | -5% | -70% | x | -27% | -18% | x
Cn1c(-c2ccccn2)[n+](C)c2ccccc21 | 5.2µM* | i | -20%[11.3 µM] | -12% | -17% | -8% | 0% | -1% | 10µM*
Cc1ccc(S(=O)(=O)N2CCN(C(=O)C3CCN(c4ncnc5sc(C)c(C)c45)CC3)CC2)c(C)c1 | 8.2µM* | i | x | -7% | 4% | -10% | 3% | -14% | 12µM*
Cc1cc(C(=O)NCC2CCC3(CCN(Cc4ccc5ccccc5c4)CC3)O2)n(C)n1 (centres undefined) | x | i | x | x | x | x | x | x | x
CCN(CC)CCC(c1ccc(N(C)C)cc1)c1c(OC)cc(OC)c2c1OC(=O)CC2c1ccc(N(C)C)cc1 (centres undefined) | 4% | x | x | 5% | -1% | -16% | x | x | x
CCCCN(C)C(=O)C1CCCN(c2ncnc3onc(C)c23)C1 (centres undefined) | 9.2µM* | i | -25% | -27% | -13% | -21% | -1% | -19% | 2.9µM*
O=S(=O)(NCc1cn2ccsc2n1)c1ccc(Oc2ccccc2)cc1 | 7.3µM* | i | -20% | 5% | -3% | u | -1% | -6% | 7.3µM*
CCOC(=O)c1[nH]c2ccc(Cl)cc2c1NC(=O)/C=C/c1ccc2c(c1)OCO2 | 5.2µM* | x | u | 25% | 10% | -23% | 0% | -27% | 4.1µM*
CN(c1cccc(NC(=O)CN(c2ccc(C34CC5CC(CC(C5)C3)C4)cc2)S(C)(=O)=O)c1)S(C)(=O)=O | 7.3µM* | u | u | 11µM* | -31% | u | -6% | u | 21µM*
Cc1cc(/C=C(\C#N)C(=O)Nc2ccc(Cl)cc2)c(C)n1-c1ccc(N2CCOCC2)c([N+](=O)[O-])c1 | 5.2µM* | u | -8% | 18% | 34% | -23% | 2% | -10% | 4.6µM*
COC(=O)[C@H](Cc1ccccc1)NC(=O)Cn1ccc(NC(=O)OCc2ccccc2)nc1=O | -6% | i | -2% | -2% | -23% | 5% | x | x | x
